In PubChem BioAssay AID1347070 (National Center for Advancing Translational Sciences (NCATS), 2019):
In all, about 94,000 compounds went through this assay and about 20 (0.02%) were called active. Another 1% or so got no clear call; they are omitted. Calls follow the shape of the dose curve; as a rule, active = well fitted activation curve with a large enough effect; inconclusive = small, poorly fitted or top-dose-only effect; inactive = flat fitted curve, though single readings scatter. These entries were drawn from the full list.

Assay: qHTS of alpha-syn Inhibitors: NCGC Sytravon Library Screen; also: 0% is about no effect
Conditions: S. cerevisiae alpha-synuclein toxicity rescue, BacTiter-Glo growth, 24 h; series mostly up to 46.1 µM; growth rescue (activation): at the top concentration
Text: The goal of this project is to identify new chemical probes capable of reversing the toxicity associated with the Parkinson disease-related protein, alpha-synuclein. Compounds will be selected on their ability to restore growth in yeast cells expressing toxic levels of alpha-synuclein. These compounds will provide a complementary approach to deciphering the tangled mechanisms of toxicity and protection that we have uncovered through genome-wide genetic screens and are beginning to uncover in a large-scale proteomics analysis with mass spectroscopy. To this end, a miniaturized assay was developed to be screened against the Molecular Libraries Small Molecule Repository (MLSMR) to discover alpha-synuclein inhibitors. […] The phenotype of interest will be that of an Activator and this screen is run against the NCGC Sytravon Library collection. NIH Chemical Genomics Center [NCGC] NIH Molecular Libraries Probe Centers Network [MLPCN] MLPCN Grant: NS060957 Assay Submitter (PI): Susan Lindquist, Whitehead Institute/MIT
Dispense 2.5 microL yeast galactose medium per 1536-well plate, pin compound, dispense 2.5 microL alpha-synuclein expressing yeast in galactose medium at OD600=0.02 (pregrown in raffinose medium to mid-log phase) per well, incubate for 24 hr at 30 deg C, and cell growth will be measured using 5 microL of Bactiter/Glo reagent to entire plate and read using Luminescence Protocol in ViewLux.

| Compound | growth rescue (activation) |
| --- | --- |
| CC(=O)Nc1ccc(C=CC(=O)c2ccc([N+](=O)[O-])cc2)cc1 | 5.68% (inactive) |
| CC1CCCC(NC(=O)COC(=O)c2ccccc2C(=O)N(C)C2CCCCC2)C1C (stereo not drawn) | -3.25% (inactive) |
| Cc1cc(=O)oc2c3c(cc(OCC(=O)NCCC(=O)N[C@@H](C)C(=O)O)c12)OC(C)(C)CC3 | 3.65% (inactive) |
| COc1ccc(CN2C[C@H]3CON(C)[C@H]3C[C@H]2c2ccc(-c3cccc(F)c3)cc2)cc1 | 0.355% (inactive) |
| O=C(COC(=O)CCc1ccc(S(=O)(=O)N2CCOCC2)cc1)Nc1cccc(Cl)c1 | -1.34% (inactive) |
| CC(=O)NC1C(Oc2ccc(C=O)cc2)OC(COC(C)=O)C(OC(C)=O)C1OC(C)=O (stereo not drawn) | 3.09% (inactive) |
| CCc1ccccc1OCC(=O)Nc1nnc(C2CC2)s1 | -0.762% (inactive) |
| C=C(C)CNC(=O)c1ccc(OC2CCN(C(=O)COC)CC2)cc1 | 4.36% (inactive) |
| COc1ccc(CCNC(=O)C(=O)NCC2CCCN2S(=O)(=O)c2cccs2)cc1OC (stereo not drawn) | 8.88% (inactive) |
| CC1(C)OC(=O)C2=C(CC(c3ccccc3)OC2CCc2ccccc2)O1 (stereo not drawn) | -5.04% (inactive) |
| CCOC(=O)C=Cc1ccc(C(=O)OCC)[nH]1 | 7.29% (inactive) |
| CCOn1c(=O)c(=O)n(O)c2ccccc21 | -0.897% (inactive) |
| COc1ccc(NS(=O)(=O)c2ccc(F)cc2F)cn1 | 4.98% (inactive) |
| CC(C)CN(C(=O)COC(=O)c1ccc(Cl)c(N)c1)c1c(N)n(Cc2ccccc2)c(=O)[nH]c1=O | -2.42% (inactive) |
| CC(=O)c1sc(N)nc1C | -4.44% (inactive) |
| O=C1COc2ccc(S(=O)(=O)NCCc3ccc(Cl)cc3)cc2N1 | 0.307% (inactive) |
| CCCCn1c(N)c(N(CC(C)C)C(=O)C2CSC3(C)CCC(=O)N23)c(=O)[nH]c1=O (stereo not drawn) | 5.73% (inactive) |
| O=C(CN1C(=O)NC2(CCc3ccccc32)C1=O)NC1CCCCC1 (stereo not drawn) | -10.1% (inactive) |
| Cc1cc(C)c(NC(=O)CN2C(=O)NC(Cc3ccccc3)C2=O)c(C)c1 (stereo not drawn) | -1.11% (inactive) |
| O=C(O)c1ccccc1Cc1ccc(F)c2ccccc12 | -44.2% (inactive) |
| CC(C)CCN1CCN(Cc2ccc(C(F)(F)F)cc2)CC1CCO (stereo not drawn) | 3.51% (inactive) |
| Cc1ccc(C)c(OCCC(=O)OCC(=O)c2ccc3c(c2)NC(=O)CO3)c1 | 1.8% (inactive) |
| CC(=O)Nc1ccc(NC(=O)CSc2ncnc3c2cnn3Cc2ccccc2)cc1 | 5.2% (inactive) |
| CCCc1cc(=O)[nH]c(SCc2cc(=O)oc3c(C)c(C)ccc23)n1 | 2.67% (inactive) |
| Cc1c(NC(=O)C(C)OC(=O)c2c3c(nc4ccccc24)CCC(C)C3)c(=O)n(-c2ccccc2)n1C (stereo not drawn) | -4.21% (inactive) |
| Cc1cc(C(=O)CCC(=O)NNC(=O)c2ccccc2O)c(C)s1 | -2.99% (inactive) |
| Cc1ccc(OCCC(=O)OCC(=O)N2c3ccccc3NC(=O)C2(C)C)cc1 | 2.18% (inactive) |
| O=C(CN1CCOCC1)Nc1cccc([N+](=O)[O-])c1 | -0.986% (inactive) |
